Laboratory results reported in paper PMC11574364.

Assays:
Experiment in all cases: protein domain microarray probed with biotinylated miRNA; Domain array: 20 mM Tris-HCl pH 7.4, 200 mM KCl, 0.2 mM EDTA, 0.05% NP40, 2 ug/ul heparin, overnight 4 C. ORF array: PBS pH 7.0 with RNase inhibitor, 100 ng RNA; high values mean tight binding
Details in all cases: ssRNA
hnRNP E1(1-2) = hnRNP E1(1-2) (Homo sapiens, UniProt Q15365)
TIAL1 = biological target: T1, TIAL1 (Homo sapiens, UniProt Q01085)
T1 sequence: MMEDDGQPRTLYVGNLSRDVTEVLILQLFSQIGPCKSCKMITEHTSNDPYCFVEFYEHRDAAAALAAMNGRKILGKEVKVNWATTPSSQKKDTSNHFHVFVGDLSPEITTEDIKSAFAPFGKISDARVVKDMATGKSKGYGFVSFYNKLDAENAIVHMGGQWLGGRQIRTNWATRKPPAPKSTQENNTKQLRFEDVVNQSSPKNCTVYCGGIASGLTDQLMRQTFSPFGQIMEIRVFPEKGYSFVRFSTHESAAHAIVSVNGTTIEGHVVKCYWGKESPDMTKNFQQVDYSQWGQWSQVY

RNPS1 = biological target: T2, RNPS1 (Homo sapiens, UniProt Q15287)
T2 sequence: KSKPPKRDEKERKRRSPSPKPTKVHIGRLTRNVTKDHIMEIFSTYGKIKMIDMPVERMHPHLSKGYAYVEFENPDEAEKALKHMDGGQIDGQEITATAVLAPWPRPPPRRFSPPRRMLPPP

RBMY1A1 / RBMY1B = RBMY1A1 / RBMY1B (Homo sapiens, UniProt P0DJD3)
SHARP(1) = biological target: T3, SHARP(1) (Homo sapiens, UniProt Q96T58)
T3 sequence: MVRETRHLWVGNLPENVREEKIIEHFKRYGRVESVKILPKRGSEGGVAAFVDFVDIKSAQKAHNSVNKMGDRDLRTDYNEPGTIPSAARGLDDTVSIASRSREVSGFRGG

RBMX2 = biological target: T4, RBMX2 (Homo sapiens, UniProt Q9Y388)
T4 sequence: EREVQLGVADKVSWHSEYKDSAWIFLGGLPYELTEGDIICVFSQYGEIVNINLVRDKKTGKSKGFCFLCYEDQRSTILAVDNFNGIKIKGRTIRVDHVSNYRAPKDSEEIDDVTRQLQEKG

RDM1 = biological target: T5, RDM1 (Homo sapiens, UniProt Q8NG50)
T5 sequence: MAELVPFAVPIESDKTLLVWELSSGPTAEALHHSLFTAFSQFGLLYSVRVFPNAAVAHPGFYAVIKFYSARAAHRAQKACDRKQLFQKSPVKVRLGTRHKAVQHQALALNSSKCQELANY

SHARP(2-4) = biological target: T6, SHARP(2-4) (Homo sapiens, UniProt Q96T58)
T6 sequence: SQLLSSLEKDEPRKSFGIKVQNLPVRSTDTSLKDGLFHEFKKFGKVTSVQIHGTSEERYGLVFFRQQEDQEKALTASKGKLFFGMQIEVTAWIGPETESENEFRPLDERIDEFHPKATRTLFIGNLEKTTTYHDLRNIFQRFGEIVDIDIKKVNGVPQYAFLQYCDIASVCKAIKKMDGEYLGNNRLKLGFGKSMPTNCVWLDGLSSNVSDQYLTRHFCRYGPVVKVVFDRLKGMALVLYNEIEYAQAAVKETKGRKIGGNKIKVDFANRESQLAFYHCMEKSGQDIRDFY

SRSF10 = SRSF10 (Homo sapiens, UniProt O75494)
DDX9(2)/DHX9 = DDX9(2)/DHX9 (Homo sapiens, UniProt Q08211)
Sequence of DDX9(2)/DHX9 (Q08211 161-271): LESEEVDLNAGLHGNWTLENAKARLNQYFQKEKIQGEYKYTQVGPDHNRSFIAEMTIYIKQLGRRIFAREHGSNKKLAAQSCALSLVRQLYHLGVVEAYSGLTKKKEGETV

Sequence of SRSF10 (O75494 1-120): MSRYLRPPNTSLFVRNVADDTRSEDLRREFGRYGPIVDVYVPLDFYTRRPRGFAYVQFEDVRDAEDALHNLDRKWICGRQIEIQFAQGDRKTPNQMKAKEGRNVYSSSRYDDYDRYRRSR
Sequence of RBMY1A1 / RBMY1B (P0DJD3 1-110): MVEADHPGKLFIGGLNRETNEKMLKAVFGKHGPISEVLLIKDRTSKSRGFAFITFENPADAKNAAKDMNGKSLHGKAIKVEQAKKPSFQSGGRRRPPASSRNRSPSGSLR
Sequence of hnRNP E1(1-2) (Q15365 1-183): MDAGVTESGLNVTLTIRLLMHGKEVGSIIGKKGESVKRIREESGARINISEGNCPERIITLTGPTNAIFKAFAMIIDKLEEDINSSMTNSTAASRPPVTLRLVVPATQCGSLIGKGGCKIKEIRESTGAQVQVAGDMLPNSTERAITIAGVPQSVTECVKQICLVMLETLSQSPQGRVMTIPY

Sequence | binding signal (hnRNP E1(1-2)) | binding signal (TIAL1) | binding signal (RNPS1) | binding signal (RBMY1A1 / RBMY1B) | binding signal (SHARP(1)) | binding signal (RBMX2) | binding signal (RDM1) | binding signal (SHARP(2-4)) | binding signal (SRSF10) | binding signal (DDX9(2)/DHX9)
UGAGGUAGUAGGUUGUGUGGUU | 34.9 ± 2.48 fluorescence intensity | 740 ± 11.2 fluorescence intensity | 565 ± 18.8 fluorescence intensity | 1360 ± 32 fluorescence intensity | 1119.4 ± 0.849 fluorescence intensity | 111 ± 6.68 fluorescence intensity | 427 ± 12.9 fluorescence intensity | 1000 ± 18.8 fluorescence intensity | 467 ± 36.1 fluorescence intensity | 53.91 ± 0.134 fluorescence intensity
UGAGGUAGUAGGUUGUAUGGUU | 26.7 ± 0.438 fluorescence intensity | 789 ± 12.4 fluorescence intensity | 294 ± 40.2 fluorescence intensity | 1403 ± 13.2 fluorescence intensity | 702.32 ± 0.332 fluorescence intensity | 69.6 ± 0.757 fluorescence intensity | 232 ± 12 fluorescence intensity | 710 ± 31.7 fluorescence intensity | 375 ± 21.5 fluorescence intensity | 44.6 ± 4.16 fluorescence intensity
CAGUGCAAUGAUGAAAGGGCAU | 26.8 ± 0.919 fluorescence intensity | 523 ± 28 fluorescence intensity | 160 ± 25.6 fluorescence intensity | 1153 ± 5.4 fluorescence intensity | 1723 ± 15.7 fluorescence intensity | 29.6 ± 4.16 fluorescence intensity | 185 ± 14.8 fluorescence intensity | 630 ± 20.1 fluorescence intensity | 865.4 ± 6.43 fluorescence intensity | 26 ± 1.37 fluorescence intensity
AGAGGUAGUAGGUUGCAUAGUU | 27.4 ± 2.06 fluorescence intensity | 1020 ± 13.1 fluorescence intensity | 183 ± 12.6 fluorescence intensity | 2000 ± 49 fluorescence intensity | 423 ± 5.21 fluorescence intensity | 65.8 ± 17.9 fluorescence intensity | 230 ± 20.4 fluorescence intensity | 711 ± 17.9 fluorescence intensity | 422 ± 31.8 fluorescence intensity | 33 ± 2.41 fluorescence intensity
UGAGGUAGUAGGUUGUAUAGUU | – | 437 ± 10.1 fluorescence intensity | 45.1 ± 1.35 fluorescence intensity | 754 ± 30.5 fluorescence intensity | 63 ± 1.09 fluorescence intensity | 34.7 ± 8.67 fluorescence intensity | 46.4 ± 1.9 fluorescence intensity | 138 ± 34.1 fluorescence intensity | 91 ± 3.12 fluorescence intensity | –
UAGCUUAUCAGACUGAUGUUGA | – | 684 ± 18.7 fluorescence intensity | – | 602 ± 35.9 fluorescence intensity | 32 ± 6.87 fluorescence intensity | 21.4 ± 3.97 fluorescence intensity | 21.8 ± 0.523 fluorescence intensity | 705 ± 41.5 fluorescence intensity | 33.4 ± 2.35 fluorescence intensity | –
